# Results taken from PubChem BioAssay (EPA / NIEHS).
# Several values for one entry are separate records, joined by “and”; a condition that tells them apart may be missing. Identical values can stand only once. Records with an inconclusive call do not appear. A structure can be active in one record and inactive in another. Activity calls are given as the source filed them. Rule for the calls, unless noted: active = hit-call score of the fitted dose curve at least 0.9, where 1 is the maximum; inactive = score below 0.9.
# Tests used:
# [1] = CCTE_Mundy_HCI_Cortical_Synap_Neur_Matur_CellBodySpotCount: CCTE's Synaptogenesis and Neurite Maturation Assay in rat cortical cells for Cell Body Spot Count, Mundy Lab (AID 2284223)
# How it was run: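 Rat cortical neurons; AraC @ DIV 5; dose + media change DIV 7; fix DIV 12; anti-MAP2/anti-synaptophysin IF, Hoechst; HCI count of soma synaptophysin puncta/neuron; DMSO = negative control.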
# [2] = BSK_BT_PBMCCytotoxicity: PBMC Cytotoxicity Assessment in the BioMAP Diversity Plus: BT Assay (AID 2284225); details: primary human B cells with PBMC;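 note: PBMC viability measured by Alamar Blue dye reduction fluorescence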
# How it was run: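 Primary human co-culture of B cells and PBMC, pre-dosed 1 h then activated with SEB and TSST-1. Cytotoxicity is taken from Alamar Blue dye reduction, added for 6 h at the end of a 90 h incubation.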
# [3] = read-out: Secreted IgG (sIgG), gene 3500; assay: BSK_BT_sIgG: BioMAP Diversity Plus: BT Assay for Secreted IgG (sIgG) Biomarker Activity (AID 2284226); details: primary human B cells with PBMC
# How it was run: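 Human B cell/PBMC co-culture; compound exposure 24 h; sIgG by ELISA; gain-of-signal fit vs DMSO baseline.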
# [4] = BSK_BT_Bcell_Proliferation: Viability Assessment in the BioMAP Diversity Plus: BT Assay for B cell Proliferation (AID 2284227); details: primary human B cells with PBMC
# How it was run: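 Human B cell/PBMC co-culture; test chemical added; 72 h; TCA fix (10%), 0.1% SRB stain, A560 for total protein as a proliferation read-out; positive-direction fit vs DMSO baseline.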
# [5] = read-out: Interleukin 6 (IL6), IL6 (gene 3569); assay: BSK_BT_xIL6: BioMAP Diversity Plus: BT Assay for Interleukin 6 (IL6) Biomarker Activity (AID 2284228); details: primary human B cells with PBMC
# How it was run: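 B cells and peripheral blood mononuclear cells (human primary co-culture) were dosed with chemical, and after 24 h IL-6 released into the medium was measured by Luminex xMAP. Responses were analysed as gain of signal over DMSO control.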
# [6] = read-out: Interleukin 17A (IL17A), IL17A (gene 3605); assay: BSK_BT_xIL17A: BioMAP Diversity Plus: BT Assay for Interleukin 17A (IL17A) Biomarker Activity (AID 2284229); details: primary human B cells with PBMC
# How it was run: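 Secreted IL-17A was the measured endpoint, read by Luminex xMAP multiplex in supernatants of a human B cell/PBMC co-culture harvested 24 h after chemical dosing. Signal increase relative to DMSO defined activity.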
# [7] = read-out: Tumor necrosis factor (Homo sapiens) (UniProt P01375); assay: BSK_BT_xTNFa: BioMAP Diversity Plus: BT Assay for Tumor necrosis factor alpha (TNF-alpha) Biomarker Activity (AID 2284230); details: primary human B cells with PBMC
# How it was run: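 Read-out: Luminex xMAP quantitation of secreted TNF-alpha from a B cell/PBMC co-culture 24 h after compound addition. Signal analysed relative to DMSO vehicle, positive fitting direction.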
# [8] = read-out: Vascular cell adhesion molecule 1 (VCAM1), VCAM1 (gene 7412); assay: BSK_MyoF_VCAM1: BioMAP Diversity Plus: MyoF Assay for Vascular cell adhesion molecule 1 (VCAM1) Biomarker Activity (AID 2284231); details: primary human lung fibroblasts
# How it was run: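 ELISA read-out of VCAM-1 on human lung fibroblasts 24 h after chemical treatment, with positive-direction curve fitting relative to DMSO controls. Parallel cultures were stained with sulforhodamine B for total protein to flag overt cytotoxicity.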
# [9] = CCTE_Mundy_HCI_hNP1_Pro_ResponderAvgInten: CCTE's Proliferation Assay in human neuroprogenitor cells, Mundy Lab (AID 2284224; active = hit-call score of the fitted dose curve at least 0.9, where 1 is the maximum;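 note: human neural progenitor cells hNP1 derived from WA09 embryonic stem cells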)
# How it was run: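 Proliferation was scored as BrdU labelling intensity in human neural progenitors derived from WA09 embryonic cells, measured 26.25 hours after chemical dosing. Activity was fitted relative to DMSO.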
# Chain of Tumor necrosis factor (Homo sapiens) (P01375 whole entry, looked up): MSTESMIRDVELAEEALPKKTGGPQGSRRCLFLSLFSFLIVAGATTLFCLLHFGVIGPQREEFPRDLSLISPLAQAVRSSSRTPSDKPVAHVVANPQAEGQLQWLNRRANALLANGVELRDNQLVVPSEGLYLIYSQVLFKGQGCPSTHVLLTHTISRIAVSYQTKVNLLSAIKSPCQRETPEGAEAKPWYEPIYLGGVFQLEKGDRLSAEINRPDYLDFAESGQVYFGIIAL
SMILES,AC50 [1],outcome [2],outcome [3],AC50 [4],outcome [4],outcome [5],outcome [6],outcome [7],outcome [8],outcome [9],AC50 [8],AC50 [3],AC50 [5]
COc1cc2c(c(OC)c1OC)-c1ccc(OC)c(=O)cc1[C@@H](NC(C)=O)CC2,0.0427 µM (active),–,–,–,–,–,–,–,–,–,–,–,–
O=S(=O)(O)CCC(F)(F)C(F)(F)C(F)(F)C(F)(F)C(F)(F)C(F)(F)F,–,inactive,inactive,30 µM (active),inactive,inactive,inactive,inactive,inactive,–,–,–,–
FC(F)(F)C(F)(F)C(F)(F)C(F)(F)C(F)(F)C(F)(F)I,–,inactive,inactive,–,inactive,inactive,inactive,inactive,–,inactive,25.3 µM (active) and 40.7 µM (active),–,–
O=C(Cl)C(F)(F)C(F)(F)C(F)(F)C(=O)Cl,–,inactive,inactive,–,inactive,inactive,inactive,inactive,inactive,–,–,–,–
OCCC(F)(F)C(F)(F)C(F)(F)C(F)(F)F,–,inactive,inactive,–,inactive,inactive,inactive,inactive,inactive,–,–,–,–
OC(O)(C(F)C(O)(O)C(F)(F)F)C(F)(F)F,–,inactive,–,30 µM (active),–,–,inactive,inactive,inactive,–,–,32.6 µM (active) and 39.1 µM (active),53.3 µM (active) and 52 µM (active)
S=P(N1CC1)(N1CC1)N1CC1,–,inactive,–,8.1 µM (active),–,inactive,inactive,inactive,inactive,–,–,2.71 µM (active),–
Cc1cccc(O)c1C,–,inactive,inactive,–,inactive,inactive,inactive,inactive,inactive,–,–,–,–
NCC(F)(F)C(F)(F)C(F)(F)C(F)(F)F,–,inactive,inactive,–,inactive,inactive,inactive,inactive,inactive,–,–,–,–
